# Source: PubChem BioAssay (NCI)
# The panel holds about 79,000 compounds, 15% with a hit somewhere; the sample as a whole holds those more often. A number with no mark means an inactive call. Active and inactive are the calls of the source. Cut-off read from the data, not from the text of the source: active = growth inhibition above about 70%; inactive = the rest.
# Tests used:
# [1] = NCI Yeast Anticancer Drug Screen. Data for the rad52 strain (AID 147);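 note: 0% = growth of vehicle-treated control cultures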; conditions: S. cerevisiae rad52 mutant growth inhibition, hits give high values
# Procedure, shortened: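 Screen used a yeast mutant impaired in DNA repair. After compound exposure, growth was measured. Values reflect inhibition compared with vehicle-treated cells.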
# [2] = NCI Yeast Anticancer Drug Screen. Data for the wt1 strain (AID 149);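 note: 0% = growth of vehicle-treated wt1 cultures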; conditions: S. cerevisiae wt1 strain (SPY 50644) growth inhibition, hits give high values
# Procedure, shortened: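 Vehicle-normalised growth inhibition; strain wt1; compound exposure.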
# [3] = NCI Yeast Anticancer Drug Screen. Data for the rad50EPP+ strain (AID 151);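 note: 0% = growth of vehicle-treated control cultures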; conditions: S. cerevisiae rad50 mutant strain, hits give high values
# Procedure, shortened: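 Exposing the rad50EPP+ strain to each compound, growth was compared with vehicle-only cultures to give inhibition.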
# [4] = NCI Yeast Anticancer Drug Screen. Data for the mgt1 strain (AID 153); conditions: S. cerevisiae mgt1 mutant growth inhibition, hits give high values
# Procedure, shortened: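 Genetically defined yeast (mgt1) treated with compound; inhibition of growth expressed against vehicle-treated controls.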
# [5] = NCI Yeast Anticancer Drug Screen. Data for the rad50 strain (AID 155);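 note: 0% = growth of vehicle-only cultures of the same strain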; conditions: S. cerevisiae rad50 strain growth inhibition, hits give high values
# Procedure, shortened: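 A DNA repair-deficient yeast mutant serves as the test organism; compound-induced growth inhibition is calculated against vehicle-treated cells.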
# [6] = NCI Yeast Anticancer Drug Screen. Data for the mec2-1 strain (AID 157); conditions: S. cerevisiae mec2-1 strain, hits give high values
# Procedure, shortened: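 Readout is yeast growth inhibition, normalised to vehicle-treated controls, in the mec2-1 strain exposed to compound.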
# [7] = NCI Yeast Anticancer Drug Screen. Data for the rad14 strain (AID 159);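 note: 0% = growth of vehicle-treated control cultures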; conditions: S. cerevisiae rad14 strain growth inhibition, hits give high values
# Procedure, shortened: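 Vehicle-treated cultures served as the baseline for growth inhibition of a DNA repair-mutant yeast strain exposed to each compound.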
# [8] = NCI Yeast Anticancer Drug Screen. Data for the sgs1 mgt1 strain (AID 161);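 note: 0% = growth of cultures given vehicle only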; conditions: S. cerevisiae sgs1 mgt1 strain, hits give high values
# Procedure, shortened: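 This yeast growth screen uses a strain with defined DNA-repair lesions; compound-treated growth is compared with vehicle-treated growth.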
# [9] = NCI Yeast Anticancer Drug Screen. Data for the CLN2oe strain (AID 163);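 note: 0% = growth of vehicle-only control cultures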; conditions: S. cerevisiae CLN2oe strain, hits give high values
# Procedure, shortened: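 Values reflect how much compound exposure reduced yeast growth, referenced to vehicle-exposed cells. Assay organism is a strain with a defined genetic change affecting cell-cycle control.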
# [10] = NCI Yeast Anticancer Drug Screen. Data for the cln2 rad14 strain (AID 165);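 note: 0% = growth equal to vehicle treated cultures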; conditions: S. cerevisiae cln2 rad14 strain, hits give high values
# Procedure, shortened: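 Relative to vehicle controls, growth inhibition of compound-treated cln2 rad14 yeast was recorded.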
# [11] = NCI Yeast Anticancer Drug Screen. Data for the bub3 strain (AID 167); conditions: S. cerevisiae bub3 mutant strain, hits give high values
# Procedure, shortened: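 Inhibition values come from growth of compound-treated mutant yeast normalised to vehicle-treated controls.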
# [12] = NCI Yeast Anticancer Drug Screen. Data for the wt2 strain (AID 169);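 note: 0% = growth of vehicle-treated yeast cultures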; conditions: S. cerevisiae wt2 strain growth inhibition, hits give high values
# Procedure, shortened: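 Values express reduction in yeast growth under compound treatment, referenced to vehicle-treated cells.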
# [13] = NCI Yeast Anticancer Drug Screen. Data for the sgs1 strain (AID 173);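 note: 0% = growth of vehicle-only control cultures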; conditions: S. cerevisiae sgs1 mutant, hits give high values
# Procedure, shortened: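 Treat defined-mutant yeast with compound; measure growth; calculate inhibition relative to vehicle-treated cells.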
# [14] = NCI Yeast Anticancer Drug Screen. Data for the mlh1 rad18 strain (AID 175); conditions: S. cerevisiae mlh1 rad18 strain growth inhibition, hits give high values
# Procedure, shortened: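 Test agents were incubated with a yeast strain of defined genotype (DNA damage repair defect). Inhibition of growth was derived by comparison with vehicle-exposed cultures.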
# [15] = NCI Yeast Anticancer Drug Screen. Data for the rad18 strain (AID 177); conditions: S. cerevisiae rad18 mutant growth inhibition, hits give high values
# Procedure, shortened: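 A genetically defined yeast mutant impaired in DNA damage repair was treated with test compounds, then its growth was measured against cultures receiving vehicle alone.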
# [16] = NCI Yeast Anticancer Drug Screen. Data for the mlh1 strain (AID 171);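 note: 0% = growth of vehicle-treated control cultures of the same strain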; conditions: S. cerevisiae mlh1 strain growth inhibition, hits give high values
# Procedure, shortened: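 Steps: expose the defined-mutant yeast strain to compound; expose a parallel culture to vehicle; measure growth; express compound effect as inhibition relative to the vehicle culture.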
# [17] = at 5.0 µM (retest, dose inferred, filed as 0.5)
# [18] = at 50.0 µM (retest, dose inferred, filed as 5.0)
compound,measurement,setting,value
CC(C)(C)c1ccc2c(c1)C(=O)c1ccccc1C2=O,growth inhibition,[1]; at 1.2 µM,-9%
same,growth inhibition,[1]; at 3.7 µM,-13%
same,growth inhibition,[1]; at 11.0 µM,-15%
same,growth inhibition,[1]; at 33.0 µM,-6%
same,growth inhibition,[1]; at 100.0 µM,4%
same,growth inhibition,[2]; at 1.2 µM,0%
same,growth inhibition,[2]; at 3.7 µM,12%
same,growth inhibition,[2]; at 11.0 µM,14%
same,growth inhibition,[2]; at 33.0 µM,12%
same,growth inhibition,[2]; at 100.0 µM,15%
same,growth inhibition,[3]; at 1.2 µM,-9%
same,growth inhibition,[3]; at 3.7 µM,-1%
same,growth inhibition,[3]; at 11.0 µM,18%
same,growth inhibition,[3]; at 33.0 µM,27%
same,growth inhibition,[3]; at 100.0 µM,28%
same,growth inhibition,[4]; at 1.2 µM,-3%
same,growth inhibition,[4]; at 3.7 µM,-9%
same,growth inhibition,[4]; at 11.0 µM,-7%
same,growth inhibition,[4]; at 33.0 µM,-7%
same,growth inhibition,[4]; at 100.0 µM,-4%
same,growth inhibition,[5]; at 1.2 µM,-17%
same,growth inhibition,[5]; at 3.7 µM,-18%
same,growth inhibition,[5]; [17],14%
same,growth inhibition,[5]; at 11.0 µM,-19%
same,growth inhibition,[5]; at 33.0 µM,8%
same,growth inhibition,[5]; [18],5%
same,growth inhibition,[5]; at 50.0 µM,-2.85%
same,growth inhibition,[5]; at 100.0 µM,6%
same,growth inhibition,[6]; at 1.2 µM,-6%
same,growth inhibition,[6]; at 3.7 µM,-6%
same,growth inhibition,[6]; [17],8%
same,growth inhibition,[6]; at 11.0 µM,-6%
same,growth inhibition,[6]; at 33.0 µM,-9%
same,growth inhibition,[6]; [18],8%
same,growth inhibition,[6]; at 50.0 µM,-17.9%
same,growth inhibition,[6]; at 100.0 µM,-5%
same,growth inhibition,[7]; at 1.2 µM,1%
same,growth inhibition,[7]; at 3.7 µM,-13%
same,growth inhibition,[7]; at 11.0 µM,-6%
same,growth inhibition,[7]; at 33.0 µM,2%
same,growth inhibition,[7]; at 100.0 µM,13%
same,growth inhibition,[8]; [17],9%
same,growth inhibition,[8]; [18],20%
same,growth inhibition,[8]; at 50.0 µM,0.45%
same,growth inhibition,[9]; at 1.2 µM,-11%
same,growth inhibition,[9]; at 3.7 µM,-12%
same,growth inhibition,[9]; at 11.0 µM,-14%
same,growth inhibition,[9]; at 33.0 µM,-13%
same,growth inhibition,[9]; at 100.0 µM,-12%
same,growth inhibition,[10]; [17],-7%
same,growth inhibition,[10]; [18],0%
same,growth inhibition,[10]; at 50.0 µM,-6.45%
same,growth inhibition,[11]; at 1.2 µM,4%
same,growth inhibition,[11]; at 3.7 µM,24%
same,growth inhibition,[11]; [17],25%
same,growth inhibition,[11]; at 11.0 µM,65%
same,growth inhibition,[11]; at 33.0 µM,78% (active)
same,growth inhibition,[11]; [18],85% (active)
same,growth inhibition,[11]; at 50.0 µM,89% (active)
same,growth inhibition,[11]; at 100.0 µM,91% (active)
same,growth inhibition,[12]; at 1.2 µM,1%
same,growth inhibition,[12]; at 3.7 µM,6%
same,growth inhibition,[12]; at 11.0 µM,10%
same,growth inhibition,[12]; at 33.0 µM,10%
same,growth inhibition,[12]; at 100.0 µM,25%
same,growth inhibition,[13]; at 1.2 µM,-13%
same,growth inhibition,[13]; at 3.7 µM,-7%
same,growth inhibition,[13]; at 11.0 µM,0%
same,growth inhibition,[13]; at 33.0 µM,5%
same,growth inhibition,[13]; at 100.0 µM,17%
same,growth inhibition,[14]; [17],5%
same,growth inhibition,[14]; [18],26%
same,growth inhibition,[14]; at 50.0 µM,-4.9%
same,growth inhibition,[15]; at 1.2 µM,-11%
same,growth inhibition,[15]; at 3.7 µM,-9%
same,growth inhibition,[15]; at 11.0 µM,-6%
same,growth inhibition,[15]; at 33.0 µM,-6%
same,growth inhibition,[15]; at 100.0 µM,-14%
O=C1C(=O)c2cccc([N+](=O)[O-])c2-c2ccccc21,growth inhibition,[1]; at 1.2 µM,6%
same,growth inhibition,[1]; at 3.7 µM,-4%
same,growth inhibition,[1]; at 11.0 µM,37%
same,growth inhibition,[1]; at 33.0 µM,99% (active)
same,growth inhibition,[1]; at 100.0 µM,97% (active)
same,growth inhibition,[2]; at 1.2 µM,2%
same,growth inhibition,[2]; at 3.7 µM,20%
same,growth inhibition,[2]; at 11.0 µM,18%
same,growth inhibition,[2]; at 33.0 µM,100% (active)
same,growth inhibition,[2]; at 100.0 µM,98% (active)
same,growth inhibition,[3]; at 1.2 µM,-2%
same,growth inhibition,[3]; at 3.7 µM,-14%
same,growth inhibition,[3]; at 11.0 µM,24%
same,growth inhibition,[3]; at 33.0 µM,99% (active)
same,growth inhibition,[3]; at 100.0 µM,98% (active)
same,growth inhibition,[4]; at 1.2 µM,2%
same,growth inhibition,[4]; at 3.7 µM,-2%
same,growth inhibition,[4]; at 11.0 µM,6%
same,growth inhibition,[4]; at 33.0 µM,99% (active)
same,growth inhibition,[4]; at 100.0 µM,98% (active)
same,growth inhibition,[5]; at 1.2 µM,-78%
same,growth inhibition,[5]; at 3.7 µM,-4%
same,growth inhibition,[5]; [17],19%
same,growth inhibition,[5]; at 11.0 µM,55%
same,growth inhibition,[5]; at 33.0 µM,99% (active)
same,growth inhibition,[5]; [18],98% (active)
same,growth inhibition,[5]; at 50.0 µM,98.5% (active)
same,growth inhibition,[5]; at 100.0 µM,96% (active)
same,growth inhibition,[6]; at 1.2 µM,5%
same,growth inhibition,[6]; at 3.7 µM,9%
same,growth inhibition,[6]; [17],31%
same,growth inhibition,[6]; at 11.0 µM,10%
same,growth inhibition,[6]; at 33.0 µM,99% (active)
same,growth inhibition,[6]; [18],99% (active)
same,growth inhibition,[6]; at 50.0 µM,99.2% (active)
same,growth inhibition,[6]; at 100.0 µM,97% (active)
same,growth inhibition,[7]; at 1.2 µM,11%
same,growth inhibition,[7]; at 3.7 µM,20%
same,growth inhibition,[7]; at 11.0 µM,62%
same,growth inhibition,[7]; at 33.0 µM,99% (active)
same,growth inhibition,[7]; at 100.0 µM,98% (active)
same,growth inhibition,[8]; [17],31%
same,growth inhibition,[8]; [18],99% (active)
same,growth inhibition,[8]; at 50.0 µM,98.9% (active)
same,growth inhibition,[9]; at 1.2 µM,-6%
same,growth inhibition,[9]; at 3.7 µM,-5%
same,growth inhibition,[9]; at 11.0 µM,-1%
same,growth inhibition,[9]; at 33.0 µM,99% (active)
same,growth inhibition,[9]; at 100.0 µM,98% (active)
same,growth inhibition,[10]; [17],1%
same,growth inhibition,[10]; [18],98% (active)
same,growth inhibition,[10]; at 50.0 µM,97.8% (active)
same,growth inhibition,[11]; at 1.2 µM,32%
same,growth inhibition,[11]; at 3.7 µM,35%
same,growth inhibition,[11]; [17],53%
same,growth inhibition,[11]; at 11.0 µM,47%
same,growth inhibition,[11]; at 33.0 µM,99% (active)
same,growth inhibition,[11]; [18],98% (active)
same,growth inhibition,[11]; at 50.0 µM,98.8% (active)
same,growth inhibition,[11]; at 100.0 µM,99% (active)
same,growth inhibition,[16]; at 1.2 µM,-3%
same,growth inhibition,[16]; at 3.7 µM,-1%
same,growth inhibition,[16]; at 11.0 µM,3%
same,growth inhibition,[16]; at 33.0 µM,99% (active)
same,growth inhibition,[16]; at 100.0 µM,98% (active)
same,growth inhibition,[13]; at 1.2 µM,16%
same,growth inhibition,[13]; at 3.7 µM,11%
same,growth inhibition,[13]; at 11.0 µM,35%
same,growth inhibition,[13]; at 33.0 µM,99% (active)
same,growth inhibition,[13]; at 100.0 µM,96% (active)
same,growth inhibition,[14]; [17],37%
same,growth inhibition,[14]; [18],98% (active)
same,growth inhibition,[14]; at 50.0 µM,98.8% (active)
same,growth inhibition,[15]; at 1.2 µM,1%
same,growth inhibition,[15]; at 3.7 µM,6%
same,growth inhibition,[15]; at 11.0 µM,15%
same,growth inhibition,[15]; at 33.0 µM,99% (active)
same,growth inhibition,[15]; at 100.0 µM,98% (active)
